# Measured values as given in PubChem BioAssay (NCI).
# “And” between values parts separate entries of the source, which are not always exact repeats. Identical values can stand only once. Compounds without any hit were thinned out: in the full panel of roughly 79,000, 15% have a hit. The source holds several records for some structures; these can differ, active in one and inactive in another. The source made the active and inactive calls. Rule as the data show it: active = growth inhibition above about 70%; inactive = the rest.
# Assay: NCI Yeast Anticancer Drug Screen. Data for the sgs1 mgt1 strain (AID 161);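 also: 0% = growth of cultures given vehicle only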
# Conditions: S. cerevisiae sgs1 mgt1 strain, at 50.0 µM (retest, dose inferred, filed as 5.0), stronger effect = higher value
# Summary of the method: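 Read-out: growth inhibition vs vehicle controls. Cells: mutant yeast strain deficient in DNA damage repair.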
row,Structure (SMILES),growth inhibition
1,O=c1[nH]cnc2[nH]cc(CN3CCCCC3)c12,29% (inactive)
2,NCCBr,-4% (inactive)
3,CSc1ncc(COP(=S)(OCc2cnc(SC)nc2N)OCc2cnc(SC)nc2N)c(N)n1,3% (inactive)
4,O=[N+]([O-])c1ccc(O)c(Cl)c1,44% (inactive)
5,CCN(CC)CC(=O)c1ccc2c(ccc3ccccc32)c1,99% (active)
6,Cc1ccc([C@H]2N[C@@H]2c2ccccn2)cc1,-12% (inactive)
7,CCC1(C2=CCCCC2)C(=O)NC(=S)NC1=O,77% (active)
8,Cn1cnc(C(=N)[Se])c1N,53% (inactive)
9,CCOC(=O)NC(=S)[S][Sb]([S]C(=S)NC(=O)OCC)[S]c1nc2ccc(N=Nc3ccc(NS(=O)(=O)c4ccc(NC(=O)C(N5CC5)(N5CC5)N5CC5)cc4)cc3)cc2s1,99% (active)
10,COc1ccccc1/C=C(/C)[N+](=O)[O-],99% (active) and 100% (active)
11,O=c1oc2ccccc2c(O)c1C(c1ccc(OCc2ccccc2)cc1)c1c(O)c2ccccc2oc1=O,92% (active)
12,COc1cc(N(CCCl)CCCl)ccc1C=Nc1cccc(Cl)c1,7% (inactive)
13,O=[N+]([O-])c1cc2c([N+](=O)[O-])cccc2o1,99% (active)
14,ClCCN(CCCl)c1ccc(C2N(Cc3ccc(N(CCCl)CCCl)cc3Cl)CCCN2Cc2ccc(N(CCCl)CCCl)cc2Cl)cc1,99% (active)
15,CCN(Cc1ccccc1)CC(O)c1ccc(Cl)c(Cl)c1 (stereo not drawn),99% (active)
16,FC1(F)C(Cl)=[C]([Hg][C]2=C(Cl)C(F)(F)C(F)(F)C(F)(F)C2(F)F)C(F)(F)C(F)(F)C1(F)F,99% (active)
17,CCn1c(O)c(C(=O)NC(C)c2ccc([N+](=O)[O-])cc2)c(=O)n(CC)c1=S (stereo not drawn),83% (active)
18,CC(=O)[O][Hg][c]1ccccc1N,99% (active)
19,CCC[CH2][Sn]1([CH2]CCC)[O]Cc2nc(C)ccc2[O]1,96% (active)
20,CCCCCCCCCCCCC(=O)[O][Hg][c]1ccccc1,100% (active)

row,Structure (SMILES),growth inhibition
1,CN(C)CC1CC2C3CC=C4CC(O)CCC4(C)C3CCC2(C)C1=O (stereo not drawn),86% (active)
2,CC(=O)O.CC(=O)[O-].CC(=O)[O-].[Co+3].[NH-]CC[NH-].[NH-]CC[NH-],97% (active)
3,Nc1nc(CCl)cs1,-3% (inactive)
4,CC1=CCC2(C)C3CCC4(C)C(O)CCC4C3CCC2(C)C1 (stereo not drawn),97% (active)
5,CC1CCC2(NC1)OC1CC3C4CC=C5CC(O)CCC5(C)C4CCC3(C)C1C2C (stereo not drawn),99% (active)
6,CCN1CCC(O)(c2ccc(Cl)c(Cl)c2)C(C(=O)c2ccc(Cl)c(Cl)c2)C1 (stereo not drawn),99% (active)
7,O=C(c1ccccc1)c1c(CC(O)c2ccccn2)n(C(=O)c2ccccc2)c2ccccc12 (stereo not drawn),86% (active)
8,CC(O[Si](c1ccccc1)(c1ccccc1)C(C)(C)C)[C@H](NC(=O)OC(C)(C)C)C(=O)O (stereo partly drawn),47% (inactive)
9,CC(C)=CC1CC(C)C2(CCC3(C)CC4C(C(=O)CC4(C)O)/C(C=O)=C\CC32)O1 (stereo not drawn),99% (active)
10,CC(=O)O[C@H]1C[C@@H]2OC3C=C(C)CCC3(C)[C@@]1(C)[C@@]21CO1 (stereo partly drawn),99% (active)
11,O=C1NC(=O)C([N+](=O)[O-])C(=O)N1,-8% (inactive)
12,N#C[S-].[Nd+3].c1ccc(-c2ccccn2)nc1.c1ccc(-c2ccccn2)nc1.c1ccc(-c2ccccn2)nc1,99% (active)
13,CC(=O)Nc1ccccc1[As](O[As](c1ccccc1)c1ccccc1NC(C)=O)c1ccccc1 (stereo not drawn),100% (active)
14,Oc1cccc[c]1[Hg][Cl],99% (active)
15,Nc1nc(N)c(-c2ccc(Cl)c(Cl)c2)c(CCc2ccc(CNC(=O)Nc3ccc(S(=O)(=O)F)cc3)cc2)n1,35% (inactive)
16,C1CC[N-]CC1.CC(=N\O)/C(C)=N/O.CC(=N\O)/C(C)=N/O.OC1[CH-]CCCC1.[Co+2],25% (inactive)
17,CC(=O)OC1C2(CC3N4C(=O)C5(CO)SSC4(CC31O)C(=O)N5C)OC(C)C(C)(C)C2=O (stereo not drawn),97% (active)
18,C[C@H]1C/C=C/[C@H]2[C@@H]3O[C@]3(C)[C@@H](C)[C@H]3[C@H](Cc4ccccc4)NC(=O)[C@]32OC(=O)O/C=C/[C@@](C)(O)C1=O,14% (inactive)
19,C1CC[N-]CC1.[Cl][Au]([Cl])[Cl],89% (active)

# Same assay, conditions: S. cerevisiae sgs1 mgt1 strain, at 50.0 µM, stronger effect = higher value
row,Structure (SMILES),growth inhibition
1,O=c1[nH]cnc2[nH]cc(CN3CCCCC3)c12,-1.4% (inactive)
2,NCCBr,6.55% (inactive) and -5.6% (inactive)
3,CSc1ncc(COP(=S)(OCc2cnc(SC)nc2N)OCc2cnc(SC)nc2N)c(N)n1,-15.9% (inactive)
4,O=[N+]([O-])c1ccc(O)c(Cl)c1,66% (inactive)
5,CCN(CC)CC(=O)c1ccc2c(ccc3ccccc32)c1,99.5% (active)
6,Cc1ccc([C@H]2N[C@@H]2c2ccccn2)cc1,3.45% (inactive)
7,CCC1(C2=CCCCC2)C(=O)NC(=S)NC1=O,0.6% (inactive) and 51.5% (inactive)
8,Cn1cnc(C(=N)[Se])c1N,30.8% (inactive)
9,CCOC(=O)NC(=S)[S][Sb]([S]C(=S)NC(=O)OCC)[S]c1nc2ccc(N=Nc3ccc(NS(=O)(=O)c4ccc(NC(=O)C(N5CC5)(N5CC5)N5CC5)cc4)cc3)cc2s1,99.5% (active)
10,COc1ccccc1/C=C(/C)[N+](=O)[O-],99.2% (active)
11,O=c1oc2ccccc2c(O)c1C(c1ccc(OCc2ccccc2)cc1)c1c(O)c2ccccc2oc1=O,65.3% (inactive)
12,COc1cc(N(CCCl)CCCl)ccc1C=Nc1cccc(Cl)c1,94% (active)
13,O=[N+]([O-])c1cc2c([N+](=O)[O-])cccc2o1,99.2% (active)
14,ClCCN(CCCl)c1ccc(C2N(Cc3ccc(N(CCCl)CCCl)cc3Cl)CCCN2Cc2ccc(N(CCCl)CCCl)cc2Cl)cc1,97.5% (active)
15,CCN(Cc1ccccc1)CC(O)c1ccc(Cl)c(Cl)c1 (stereo not drawn),20.1% (inactive)
16,FC1(F)C(Cl)=[C]([Hg][C]2=C(Cl)C(F)(F)C(F)(F)C(F)(F)C2(F)F)C(F)(F)C(F)(F)C1(F)F,99.7% (active)
17,CCn1c(O)c(C(=O)NC(C)c2ccc([N+](=O)[O-])cc2)c(=O)n(CC)c1=S (stereo not drawn),90.6% (active)
18,CC(=O)[O][Hg][c]1ccccc1N,93.7% (active)
19,CCC[CH2][Sn]1([CH2]CCC)[O]Cc2nc(C)ccc2[O]1,80% (active)
20,CCCCCCCCCCCCC(=O)[O][Hg][c]1ccccc1,99.5% (active)

row,Structure (SMILES),growth inhibition
1,CN(C)CC1CC2C3CC=C4CC(O)CCC4(C)C3CCC2(C)C1=O (stereo not drawn),92.2% (active)
2,CC(=O)O.CC(=O)[O-].CC(=O)[O-].[Co+3].[NH-]CC[NH-].[NH-]CC[NH-],-3.35% (inactive)
3,Nc1nc(CCl)cs1,-17.6% (inactive) and -0.25% (inactive)
4,CC1=CCC2(C)C3CCC4(C)C(O)CCC4C3CCC2(C)C1 (stereo not drawn),63.8% (inactive)
5,CC1CCC2(NC1)OC1CC3C4CC=C5CC(O)CCC5(C)C4CCC3(C)C1C2C (stereo not drawn),91.8% (active) and 99% (active)
6,CCN1CCC(O)(c2ccc(Cl)c(Cl)c2)C(C(=O)c2ccc(Cl)c(Cl)c2)C1 (stereo not drawn),99.7% (active)
7,O=C(c1ccccc1)c1c(CC(O)c2ccccn2)n(C(=O)c2ccccc2)c2ccccc12 (stereo not drawn),82.5% (active)
8,CC(O[Si](c1ccccc1)(c1ccccc1)C(C)(C)C)[C@H](NC(=O)OC(C)(C)C)C(=O)O (stereo partly drawn),88% (active)
9,CC(C)=CC1CC(C)C2(CCC3(C)CC4C(C(=O)CC4(C)O)/C(C=O)=C\CC32)O1 (stereo not drawn),95% (active)
10,CC(=O)O[C@H]1C[C@@H]2OC3C=C(C)CCC3(C)[C@@]1(C)[C@@]21CO1 (stereo partly drawn),94% (active) and 32.1% (inactive)
11,O=C1NC(=O)C([N+](=O)[O-])C(=O)N1,34.5% (inactive)
12,N#C[S-].[Nd+3].c1ccc(-c2ccccn2)nc1.c1ccc(-c2ccccn2)nc1.c1ccc(-c2ccccn2)nc1,93.5% (active)
13,CC(=O)Nc1ccccc1[As](O[As](c1ccccc1)c1ccccc1NC(C)=O)c1ccccc1 (stereo not drawn),99.5% (active)
14,Oc1cccc[c]1[Hg][Cl],99.5% (active)
15,Nc1nc(N)c(-c2ccc(Cl)c(Cl)c2)c(CCc2ccc(CNC(=O)Nc3ccc(S(=O)(=O)F)cc3)cc2)n1,79.8% (active)
16,C1CC[N-]CC1.CC(=N\O)/C(C)=N/O.CC(=N\O)/C(C)=N/O.OC1[CH-]CCCC1.[Co+2],13.9% (inactive)
17,CC(=O)OC1C2(CC3N4C(=O)C5(CO)SSC4(CC31O)C(=O)N5C)OC(C)C(C)(C)C2=O (stereo not drawn),92.8% (active)
18,C[C@H]1C/C=C/[C@H]2[C@@H]3O[C@]3(C)[C@@H](C)[C@H]3[C@H](Cc4ccccc4)NC(=O)[C@]32OC(=O)O/C=C/[C@@](C)(O)C1=O,32.7% (inactive)
19,C1CC[N-]CC1.[Cl][Au]([Cl])[Cl],93% (active)
